Experimental data taken from PubChem BioAssay AID1347076 (National Center for Advancing Translational Sciences (NCATS), 2019).
In all, about 400,000 compounds went through this assay and about 13,000 (3.2%) were called active. Another 18% or so got no clear call; they are omitted. Calls follow the shape of the dose curve; as a rule, active = well fitted cell-killing curve with a large enough effect; inconclusive = small, poorly fitted or top-dose-only effect, or effect the other way; inactive = flat fitted curve, though single readings scatter. What follows is part of a selection rich in actives, with near analogues and random picks from the rest. Entries that show only a call come without a potency.

Assay: qHTS assay for MDR1-selective chemotherapeutics: Primary screen using the drug-selected MDR subline cells KB-V1; also: nearly all actives have a fitted effect of over 60% in size
Details: KB-V1 MDR cells viability, CellTiter-Glo, 72 h; series mostly up to 46.1 µM
Text: A prime difficulty in effectively treating cancer is the development of cellular resistance to multiple structurally unrelated anticancer drugs, a phenomenon known as multidrug resistance (MDR). […] Numerous strategies to overcome P-gp-mediated MDR have been explored, including the design of drugs that evade recognition and efflux, and development of inhibitors to block efflux and restore drug accumulation. […] An alternative approach is to exploit resistance by identifying drugs that target MDR cells over the non-resistant parental cells from which they were selected. […] The development of MDR1-selective agents represents a new strategy for resolving multidrug resistance, as it remains a long-standing clinical challenge for cancer chemotherapy.
Our goal is to identify compounds that selectively kill P-gp-expressing MDR cells. We will identify MDR1-selective compounds by comparing toxicity of compounds in the screening library against parental, drug-naive (KB-3-1) adenocarcinoma cells as well as their drug-selected MDR sub-line (KB-V1). The differential toxicity of compounds against these two cell lines will be used to identify MDR1-selective compounds, whose cytotoxicity is potentiated, rather than diminished, by P-gp expression. This assay will be utilized to conduct a quantitative high-throughput screen (qHTS) in collaboration with the NIH Chemical Genomics Center to identify selective agents, and probe hits arising from the screen will be validated using secondary assays and characterized through a well-established follow-up research program. This screen was run against the entire NCGC library collection of about 400,000 compounds.
NIH Molecular Libraries Probe Production Network [MLPCN]
NIH Chemical Genomics Center [NCGC]
PI: Michael Gottesman, National Cancer Institute, NIH
Briefly, 5 microL of media containing either KB-V1 cells (columns 1-2, 4-48) are dispensed into Greiner white, treated solid-bottom 1536-well assay plates (media-only control is added to column 3). Compounds are then transferred via Kalypsys pin tool equipped with 1536-pin array (10 nL slotted pins, V&P Scientific, San Diego, CA). Following addition of compound, the plates are incubated at 37 degrees C for 72 hours. CellTiter-Glo (2.5 µL/well) is then added, and the plates are read in a ViewLux reader (Perkin-Elmer, clear luminescence filter, 1 second exposure, 1x binning) following a 10 minute incubation. All cells are dispensed in DMEM phenol-red free media containing 10% FBS.
Library plates were screened starting from the lowest and proceeding to the highest concentration. Vehicle-only plates, with DMSO being pin-transferred to columns 5-48, will be inserted uniformly at the beginning and the end of each library in order to monitor and record any shifts in the background, which can be affected by reagent dispensers or loss in enzyme activity over time. Screening data will be corrected, normalized, and concentration-effect relationships will be derived by using publicly-available NCGC, NCATS curve fitting algorithms (http://ncgc.nih.gov/pub/openhts).
Potency is read from the fitted curve at half-maximal effect.

| Compound | Potency |
| --- | --- |
| C=CCNC(=O)c1ccccc1NC(=O)c1ccc(Cl)c(S(=O)(=O)Nc2cccc(C)c2C)c1 | 2.91 µM (active) |
| O=C(NCc1cccnc1)c1ccc2nc([C@@H]3O[C@H](CO)[C@H](O)[C@H](O)[C@H]3O)[nH]c2c1 | inactive |
| COCCNC(=O)c1ccc2c(c1)N=C(C)c1cc(C)ccc1S2 | 0.92 µM (active) |
| O=S(=O)(N1CCOCC1)N1CCN(c2ccccc2F)CC1 | inactive |
| CCOc1ccc2[nH]c(=O)c(CN(Cc3nnnn3Cc3ccccc3)CC3CCCO3)cc2c1 (stereo unspecified) | inactive |
| CC1Cc2ccccc2N1C(=O)CSc1nnc(C2CC2)n1C (stereo unspecified) | inactive |
| CSCCC(NC(=O)c1ccccc1)C(=O)N1CCCCCCC1 (stereo unspecified) | inactive |
| O=C(CNC(=O)c1cc2c(s1)CCC2)Nc1ccccc1Br | 18.4 µM (active) |
| COc1ccc(CN(C)C(=O)CC(c2ccccc2)c2ccccc2)cc1 | inactive |
| CSc1ncccc1C(=O)N1CCCC(CCC(=O)NCc2ccccc2F)C1 (stereo unspecified) | inactive |
| O=C(CN1CCN(S(=O)(=O)c2ccc(F)cc2)CC1)NC1CC1 | inactive |
| O=[N+]([O-])c1ccccc1OCCCCN1CCCCC1 | inactive |
| CC1=NCCN1S(=O)(=O)c1cccc([N+](=O)[O-])c1 | inactive |
| O=C(OCC(=O)N1CCCCCC1)c1cccc(Cl)c1Cl | inactive |
| COc1ccc(S(=O)(=O)N(C)C)cc1NC(=O)COC(=O)c1n[nH]c2ccccc12 | inactive |
| NC(=O)C1CCN(c2ncc(-c3ccc(Cl)cc3)s2)CC1 | inactive |
| Cc1cc(=O)oc2cc(OCC3CC(c4ccccc4Cl)=NO3)ccc12 (stereo unspecified) | 1.16 µM (active) |
| O=C(NC1CCCC1)C1c2ccccc2OCC(=O)N1CC(F)(F)F (stereo unspecified) | inactive |
| ClC/C=C/C[n+]1ccccc1Cl | inactive |
| Cc1ccc(C(C)C)cc1OCCN1CCCC1 | inactive |
| CCC(=O)Nc1c(S(=O)(=O)c2ccccc2)c2nc3ccccc3nc2n1Cc1ccccc1 | 4.11 µM (active) |
| COc1cc2nc(NCC(C)c3ccccc3)n3nc(-c4ccccc4)nc3c2cc1OC (stereo unspecified) | inactive |
| O=C(NCc1ccc(F)cc1)c1cc(C2CCCCN2C(=O)c2cccs2)on1 (stereo unspecified) | inactive |
| c1c2c(cc3sc(N4CCCCC4)nc13)OCCO2 | 20.6 µM (active) |

| Compound | Potency |
| --- | --- |
| Cc1ccccc1OCCOc1ccc([N+](=O)[O-])cc1/C=N/n1cnnc1 | 8.2 µM (active) |
| Cn1c(C(=O)NCCCN2CCCCC2)cc2sccc21 | inactive |
| COc1cccc(NC(=O)Nc2ccc3c(c2)N(C)C(=O)c2ccccc2S3)c1 | inactive |
| C/C=C/c1ccc(OCC(=O)OCC(=O)Nc2c(C)nn(-c3ccccc3)c2C)c(OC)c1 | inactive |
| COc1ccc(OC)c(-n2nnc3c(sc4nc(C)c(Br)c(C)c43)c2=O)c1 | inactive |
| CN=c1scc(-c2cc(OC)ccc2OC)n1/N=C/c1c(C)[nH]c2ccccc12 | inactive |
| N=c1c2c3c(sc2ncn1N)CCCCC3 | inactive |
| CCCCS(=O)(=O)c1oc(-c2cccs2)nc1S(=O)(=O)c1ccccc1 | inactive |
| Cc1ccc(C(=O)OCc2nc(N)nc(Nc3ccccc3C)n2)cc1 | inactive |
| COc1ccc(C(=O)NC(=S)NNC(=O)CCc2ccccc2)cc1 | 6.51 µM (active) |
| CC(C)COP(=O)(c1ccc(N(C)C)cc1)C(Nc1ccccc1)c1cccnc1 (stereo unspecified) | 23.1 µM (active) |
| COc1ccc(C(=O)NNS(=O)(=O)c2ccc(C)cc2)cc1 | inactive |
| CCCNC(=O)C1(C)CCN(Cc2csc(-c3ccc(Cl)cc3)n2)C1 (stereo unspecified) | inactive |
| CCOC(=O)N1CCN(C(=O)COc2ccc(Cl)cc2C)CC1 | inactive |
| C[C@@H]1CN([C@H](C)CO)C(=O)CCCn2cc(nn2)CO[C@H]1CN(C)S(C)(=O)=O | inactive |
| CC1(C(=O)NS(=O)(=O)Cc2cccc(Cl)c2)CCN1C(=O)Cc1ccccc1 (stereo unspecified) | inactive |
| CCCCCCN1C[C@H](O)[C@@H](n2cc(C3CC3)nn2)C[C@@H]1c1ccc(Cl)cc1 | inactive |
| COc1cccc(CN2CCC(C(=O)NC(c3ccc4c(c3)OCO4)c3ccccn3)CC2)c1 (stereo unspecified) | inactive |
| CSc1ncccc1C(=O)N1CCCC(Nc2ccc(F)c(F)c2)C1 (stereo unspecified) | inactive |
| COc1ccc(C2=Nn3c(nnc3-c3ccccc3OC)SC2)cc1OC1CCCC1 | 5.8 µM (active) |
| CCCC1=Nc2cc(C(=O)NCCN3CCCC3)ccc2Sc2ccccc21 | inactive |
| COC(=O)C[C@H]1C[C@@H]2c3cc(N(C)C)ccc3O[C@@H]2[C@H](CO)O1 | inactive |
| COc1ccc(NC(=O)CCC(=O)N2CCN(S(=O)(=O)c3ccc(C)cc3)CC2)c(OC)c1 | inactive |
| CCc1nc2ccc(C(=O)NC3CCN(Cc4ccccc4)CC3)cn2c1N(C)CCN1CCOCC1 | inactive |

| Compound | Potency |
| --- | --- |
| Cc1ccc(C(=O)c2c(NC(=O)c3ccccc3)sc(C)c2C)cc1 | 9.2 µM (active) |
| COc1ccc(CCCc2nnc(SCc3nc4ccccc4c(=O)[nH]3)n2C)cc1 | inactive |
| CCC(=O)N1CCc2cc(Br)cc(S(=O)(=O)CCC(=O)NCCc3ccc(OC)c(OC)c3)c21 | inactive |
| C=CCn1c(SCCOc2ccc(OC)cc2)nnc1C(NC(=O)c1ccc(OC)cc1)C(C)C (stereo unspecified) | 11.6 µM (active) |
| O=C(CSc1nc2ccccc2c(=O)n1Cc1ccc(F)cc1)NCC1CCCO1 (stereo unspecified) | inactive |
| CC1C(=O)N(Cc2cn(Cc3ccco3)nn2)CCS(=O)(=O)N1Cc1ccc(-c2cccc(CO)c2)cc1 (stereo unspecified) | inactive |
| CC(C)c1cccc(C(C)C)c1Nc1cn[nH]c1 | inactive |
| CN(C)c1ccc(/C=C/C(=O)c2ccc(C(C)(C)C)cc2)cc1[N+](=O)[O-] | 18.4 µM (active) |
| O=C(OCC(=O)N1CCCCCC1)c1ccc(Br)c(S(=O)(=O)N2CCOCC2)c1 | inactive |
| CCC(=O)N1CCc2cc(S(=O)(=O)NC(Cc3ccccc3)C(=O)NCc3ccccc3)ccc21 (stereo unspecified) | inactive |
| CCOCCc1nn2c(=O)cc(COC(=O)CNC(=O)c3ccc(C(C)(C)C)cc3)nc2s1 | inactive |
| CCn1nc(C)c(/C=N/NC(=O)Cc2ccc(Cl)cc2)c1C | inactive |
| Cc1ccc(N2CCN(C(=S)Nc3cc(C)ccn3)CC2)cc1 | inactive |
| c1ccc(CCN2CN=C(Nc3nc4ccccc4o3)NC2)cc1 | 13 µM (active) |
| CSc1ccccc1C(=O)NCc1ccccc1 | inactive |
| CC(Nc1ccc(-c2nc(-c3ccco3)no2)cc1[N+](=O)[O-])c1ccccc1 (stereo unspecified) | inactive |
| COc1cccc(/C=C/C(=O)OCC(=O)N2CCN(c3ccccc3)CC2)c1 | inactive |
| O=S1(=O)CC(N2CCSCC2)CN1Cc1cn(Cc2cccc(Cl)c2)nn1 (stereo unspecified) | inactive |
| CC(C)C1CC2=C(C(=O)OC(C)(C)O2)C(c2ccc(F)cc2)O1 (stereo unspecified) | inactive |
| Cc1ccc(S(=O)(=O)N2C[C@]3(O)C[C@@H]4C(=O)N(c5ccccc5)C(=O)[C@@H]4C[C@]3(OC(=O)NC3CC3)C2)cc1 | inactive |
| CN(C(=O)CC(NC(=O)c1ccccc1)(c1ccccc1)c1ccccc1)c1ccccc1 | 10.3 µM (active) |
| Cc1cc(Br)ccc1NC(=O)CCCOc1cc(=O)n(C)c2ccccc12 | inactive |
| CC1CCCCN1CC(=O)N1CCCc2c1c(=O)oc1ccc(OCc3ccccc3)cc21 (stereo unspecified) | inactive |
| CC12CCC(C(=O)N(NC(=O)c3ccccc3O)C1=O)C2(C)C (stereo unspecified) | 3.26 µM (active) |

| Compound | Potency |
| --- | --- |
| CCOC(=O)c1ccc(NC(=O)c2c(NCc3cccc(OC)c3)sc3c2CCC3)cc1 | inactive |
| CC(C)C[C@H]1CNC(=O)C(=O)N1C[C@@H]1CCCN1C[C@H](Cc1ccccc1)N1C[C@H](CC(C)C)N(CC2CCCCCC2)C(=O)C1=O | inactive |
| CCCn1c(NCc2ccc(N(CC)CC)cc2)nc2ccccc21 | inactive |
| CCCC(=O)N1CCC1(C)C(=O)Nc1ccc(-n2cncn2)cc1 (stereo unspecified) | inactive |
| O=C(C1CCN(S(=O)(=O)c2ccc(Br)s2)CC1)N1CCN(C2CCCCC2)CC1 | inactive |
| O=C(NCC(O)c1nc2ccccc2[nH]1)c1ccc(Br)cc1 (stereo unspecified) | inactive |
| CC(=O)c1cccc(-c2cnc3c(NC=O)cc(-c4ccc(N5CCN(C)CC5)cc4)cn23)c1 | inactive |
| O=C(CSc1nccn1Cc1ccc(Cl)cc1)NCc1ccccc1 | inactive |
| COc1cccc(-c2cc3nc(NCCOc4ccccc4Cl)n(C)c(=O)c3s2)c1 | inactive |
| O=C(NC1CCCC1)c1cc(-c2ccccc2)on1 | 16.4 µM (active) |
| COc1ccccc1C(=O)NC(CCSC)C(=O)N1CCN(C(C)=O)CC1 (stereo unspecified) | inactive |
| CCC1NC(=O)c2cccnc2-n2c1nc1ccc(C)cc1c2=O (stereo unspecified) | inactive |
| C[C@H]1Cn2cnc(C(=O)N[C@@H](Cc3c[nH]c4ccccc34)C(=O)OC(C)(C)C)c2C(=O)N1 | inactive |
| Cc1ccc(NC(=O)[C@H](Cc2ccccc2)NC(=O)CC[C@H]2O[C@@H](n3ccc(=O)[nH]c3=O)[C@H](O)[C@@H]2O)cc1C | inactive |
| CCOC(=O)c1c(NC(=O)Cn2nc(C(F)(F)F)cc2C)sc2c1CCC2 | 20.6 µM (active) |
| Cc1ccccc1S(=O)(=O)NC(=O)C1(C)CCN1C(=O)C1(c2ccc(Cl)cc2)CC1 (stereo unspecified) | inactive |
| CCCCN1CC(N2CCN(Cc3cccc(C)c3)CC2)CS1(=O)=O (stereo unspecified) | inactive |
| N#Cc1ccc(-c2ccc3nccn3c2)cc1 | inactive |
| CN(C)c1cccc(NC(=O)c2ccc(-c3ccc(F)c(F)c3)c3ccoc23)c1 | inactive |
| CCCNC(=O)CSc1nc(Cc2ccccc2)nc2ccccc12 | inactive |
| CC(C)Cn1cc(-c2cncc3nccn23)cn1 | inactive |
| CCOC(=O)c1sc(NC(=O)C(CC)Sc2nccn2C)nc1C (stereo unspecified) | inactive |
| N#CCSc1nc2c(c(=O)n1Cc1ccccc1)C1(CCCC1)Cc1ccccc1-2 | inactive |
| Cc1ccc(S(=O)(=O)N2CCN(S(=O)(=O)N3CCOCC3)CC2)cc1 | inactive |
